Results filed as inconclusive are left out. Entries that show only a call come without a potency. Active and inactive are the calls of the source. Calls follow the shape of the dose curve; as a rule, active = well fitted inhibition curve with a large enough effect; inconclusive = small, poorly fitted or top-dose-only effect; inactive = no such curve, though single readings can be large or run the other way.
Potency is read from the fitted curve at half-maximal effect.

Tumor susceptibility gene 101 protein (Homo sapiens), sequence (Q99816 whole entry, looked up, the tested form may be a part): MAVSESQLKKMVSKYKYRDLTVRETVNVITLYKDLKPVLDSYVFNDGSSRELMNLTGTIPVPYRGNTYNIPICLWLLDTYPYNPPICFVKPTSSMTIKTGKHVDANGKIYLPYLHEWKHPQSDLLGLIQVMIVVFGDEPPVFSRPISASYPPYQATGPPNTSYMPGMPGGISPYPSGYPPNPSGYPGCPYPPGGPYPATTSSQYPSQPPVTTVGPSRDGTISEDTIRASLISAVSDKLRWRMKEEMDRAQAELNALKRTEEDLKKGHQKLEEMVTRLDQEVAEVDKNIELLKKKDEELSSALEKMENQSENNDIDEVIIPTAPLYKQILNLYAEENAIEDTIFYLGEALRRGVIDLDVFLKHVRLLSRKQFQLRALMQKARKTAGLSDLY

The experiment addresses Tumor susceptibility gene 101 protein (Homo sapiens) (UniProt Q99816). As to the kind of experiment: qHTS Assay for Iinhibitors of HIV-1 Budding by Blocking the Interaction of PTAP/TSG101: Hit Validation (AID 651600). Also: nearly all actives have a fitted effect of over 70% in size. The note with it: PTAP peptide/TSG101 UEV interaction, biochemical assay; series mostly up to 57.5 µM. In outline:
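Tsg101 binding domain 10 uM + FITC-PTAP peptide 50 nM (final), 10 mM HEPES pH 7.5/0.15 M NaCl/0.01% Tween 20/3 mM EDTA/0.1 mM TCEP; 20 min RT; FP read, FITC filters.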
For orientation: In qHTS, concentration-response curves come from the screen itself.
Take `O=[N+]([O-])c1cc(Cl)cc(/C=N/NC(=S)Nc2ccc(S(=O)(=O)N3CCOCC3)cc2)c1O`: the Potency entry is “inactive”.
As for `OC(CN1CCN(c2ccccn2)CC1)Cn1c2ccccc2c2ccccc21` (centres undefined), the entry is “inactive”; as for `CSc1nc(-c2cccs2)c(C#N)c(=O)[nH]1`, “inactive”; as for `S=C(Nc1ccc(N2CCOCC2)cc1)Nc1ccc2nc(-c3ccco3)c(-c3ccco3)nc2c1`, 32.6 µM (active).
In the case of `COc1ccc(NC(=O)c2cccc(-c3ccc(O)cc3)c2)cn1`, the Potency was 20.6 µM (active).
The value for `c1ccc2c(c1)CCCN2Cc1nnnn1CC1CCCO1` (centres undefined) was “inactive”.
Regarding `O=C1c2ccccc2S(=O)(=O)c2cc(N3CCN(C(=O)c4ccccc4)CC3)ccc21`, the Potency result was “inactive”.
In the case of `COCCNC(=S)N/N=C/c1c2ccccc2cc2ccccc12`, the Potency entry is “inactive”.
Take `COc1ccc(-n2nc(C(=O)Nc3ccc(OC)c(OC)c3)c3c4ccccc4n(C)c3c2=O)cc1`: the Potency result is “inactive”.
For `Cc1cccc2cc(/C=C3\N=C(c4ccccc4)OC3=O)c(N3CCOCC3)nc12`, the Potency result is “inactive”.
On to `Cc1c(C(=O)N(C)c2cccc(C(F)(F)F)c2)sc2nc3n(c(=O)c12)CCCCC3`, for which the Potency entry is “inactive”.
Consider `CC(C)c1cc(=O)oc2c3c4c(cc12)CCCN4CCC3`, for which the Potency is 5.17 µM (active).
Take `CC(=O)N1c2ccccc2C(=O)C1N1CCCCC1` (centres undefined): the Potency result was “inactive”.
In the case of `CN1C(=O)NC(c2ccccc2[N+](=O)[O-])C2=C1CCCC2=O` (centres undefined), the Potency is 16.3 µM (active).
`CCCN1CCCc2cc(CN)ccc21`: the Potency entry was “inactive”.
As for `Cc1ccccc1N1C(=O)c2cccc3c(N(C)CCO)ccc(c23)C1=O`, the figure is 13 µM (active); as for `CCCCn1c(SCC(=O)c2cc(OC)ccc2OC)nc2cc(S(N)(=O)=O)ccc21`, “inactive”; as for `COc1cc2c(cc1OC)-c1cc3ccc4c(c3c[n+]1CC2)OCO4`, 13 µM (active).
As to `CCN(CC)c1ccc2cc(-c3nc(-c4ccc(OC)cc4)cs3)c(=O)oc2c1`, the Potency entry is “inactive”.
The value for `CCC1CCCCN1C(=O)c1cc2cc(Br)ccc2oc1=O` (centres undefined) was “inactive”; that for `CN(C)c1ccc(/C=C2\SC(=O)N(CC(O)Cn3c4ccccc4c4ccccc43)C2=O)cc1` (centres undefined) was 16.3 µM (active).
The value for `O=C1C=CC(=O)c2c(O)c(CO)c(CO)c(O)c21` was “inactive”; that for `Cc1ccc(Nc2ccc([N+](=O)[O-])ccc2=O)cc1` was “inactive”; that for `CC1=CC(=C(C#N)c2nc3ccccc3s2)C=C(C)N1c1ccc(F)cc1` was 18.3 µM (active).
In the case of `O=[n+]1c2c(n([O-])c3cc(F)c(N4CCCC4)cc31)CCC2`, the Potency is 13 µM (active).
Take `CCN(CC)S(=O)(=O)c1ccc(C(=O)OCCN2C(=O)c3cccc4c(N5CCOCC5)ccc(c34)C2=O)cc1`: the Potency was 4.11 µM (active).
`CCOC(=O)C1CCCN(c2nc3ccccc3nc2C(C#N)C(=O)NCc2ccccc2)C1` (centres undefined): the Potency entry is “inactive”.
For the molecule `COc1ccc(CNS(=O)(=O)c2cc3c(cc2Cl)N(C(C)=O)CCO3)cc1`, the Potency entry was “inactive”.
Turning to `O=c1[nH]c(=O)n(-c2cc(Br)c(O)c(Br)c2)cc1Br`, the Potency result was “inactive”.
With `CCOc1ccc(NC(=O)N(C2CCCCC2)C(C)c2ccncc2)cc1` (centres undefined), the Potency result was “inactive”.
On to `CC(C)(C)c1ccc(C2C3=C(CCCC3=O)NC3=C2C(=O)c2ccccc23)cc1` (centres undefined), for which the Potency entry was “inactive”.
For the molecule `Cc1cccc(N=Nc2c(O)[nH]c3ccc(F)cc23)c1`, the Potency result was “inactive”.
For `COc1ccc(CCn2c(=N)c(S(=O)(=O)c3ccc(Cl)cc3)cc3c(=O)n4ccccc4nc32)cc1`, the Potency is 6.51 µM (active).
The value for `CCOC(=O)c1c(C)oc2c1c(CN1CCN(C(=O)OCC)CC1)c(O)c1ccccc12` was “inactive”.
Take `Cc1ccc(C2C=C(c3ccccc3)Nc3nc(NS(C)(=O)=O)nn32)cc1` (centres undefined): the Potency entry was “inactive”.
As to `Cc1ccccc1-c1ccc(/C=C2/SC(N3CCOCC3)=NC2=O)o1`, the Potency result was “inactive”.
The value for `CCN(CC)C(=O)CSc1nnc2nnc3cc(OC)ccc3n12` was 29.1 µM (active); that for `COc1ccc(-c2cc(C(=O)N3CC(C)CC(C)C3)c3ccccc3n2)cc1OC` (centres undefined) was “inactive”; that for `CCN(CC)CCCNc1ccc2ncn3c4ccc(O)cc4c(=O)c1c23` was 4.61 µM (active).
